Consider ten molecules from ChEMBL document CHEMBL3988442, “University of Dundee, Small-Polar-MMV Screening Library” (2021).

What all share (set-up): scale not given: direction of the effect not stated beside the values
Test [1] addresses Protein translocase subunit SecA (Escherichia coli (strain K12)) (UniProt P10408). In words: Assay to Identify E. coli SecA ATPase Inhibitors. Format: functional. To be noted: 30 µM.
Test [2] concerns the target T1, Ubiquitin-activating enzyme e1, putative (Leishmania donovani (strain BPK282A1)) (UniProt E9BSI1).
T1 sequence (whole entry): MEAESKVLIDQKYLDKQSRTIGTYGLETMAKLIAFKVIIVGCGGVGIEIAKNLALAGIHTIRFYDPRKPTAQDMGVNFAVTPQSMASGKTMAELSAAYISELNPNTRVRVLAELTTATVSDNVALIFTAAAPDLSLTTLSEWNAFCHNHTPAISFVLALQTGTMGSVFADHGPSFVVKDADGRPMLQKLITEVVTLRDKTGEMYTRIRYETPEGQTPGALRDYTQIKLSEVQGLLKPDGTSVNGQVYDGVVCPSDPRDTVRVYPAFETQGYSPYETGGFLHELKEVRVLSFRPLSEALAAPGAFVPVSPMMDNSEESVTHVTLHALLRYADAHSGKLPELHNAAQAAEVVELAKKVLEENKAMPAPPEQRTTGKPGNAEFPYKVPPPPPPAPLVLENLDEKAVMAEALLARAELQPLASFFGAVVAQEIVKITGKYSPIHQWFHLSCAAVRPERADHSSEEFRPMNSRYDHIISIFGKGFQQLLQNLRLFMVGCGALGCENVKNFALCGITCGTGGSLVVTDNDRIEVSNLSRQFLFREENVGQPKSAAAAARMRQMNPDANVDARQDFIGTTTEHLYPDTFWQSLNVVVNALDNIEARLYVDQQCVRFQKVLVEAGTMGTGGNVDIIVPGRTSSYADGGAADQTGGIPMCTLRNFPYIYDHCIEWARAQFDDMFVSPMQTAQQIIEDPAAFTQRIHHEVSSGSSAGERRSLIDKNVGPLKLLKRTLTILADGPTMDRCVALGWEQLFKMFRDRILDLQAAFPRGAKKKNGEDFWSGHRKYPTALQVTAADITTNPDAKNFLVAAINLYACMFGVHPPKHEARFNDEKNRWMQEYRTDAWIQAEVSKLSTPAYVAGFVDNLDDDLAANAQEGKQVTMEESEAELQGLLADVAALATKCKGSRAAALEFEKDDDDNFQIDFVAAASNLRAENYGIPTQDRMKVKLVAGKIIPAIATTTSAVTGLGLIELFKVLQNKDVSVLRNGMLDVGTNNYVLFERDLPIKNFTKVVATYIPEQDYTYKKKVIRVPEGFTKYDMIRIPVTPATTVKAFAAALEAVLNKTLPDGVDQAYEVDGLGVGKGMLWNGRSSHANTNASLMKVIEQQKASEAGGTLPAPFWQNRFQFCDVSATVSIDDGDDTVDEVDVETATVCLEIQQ
In words: Leishmania donovani Ubiquitin Activating Enzyme (LdE1). Format: functional. Conditions: 30 µM.

In test [3] the target is AMP-activated protein kinase, AMPK (Homo sapiens) (UniProt P54646+O43741+P54619+Q9UGJ0+Q9Y478+Q13131+Q9UGI9). As to the kind of experiment: AMP-dependent Kinase enzyme assay. An in vitro enzyme assay that detects ADP turnover that is directly proportional to AMPK activity. This uses naive AMPK that is activated during the assay with MK-8722. In kind it is functional. To be noted: 30 µM.

The target in test [4] is Sialic acid-binding Ig-like lectin 9 (Homo sapiens) (UniProt Q9Y336). As to the kind of experiment: Hs-Siglec9 ALPHAscreen SOP 20170721. To be noted: 10 µM.
The test system of test [5] is Trypanosoma cruzi. As to the kind of experiment: Trypanosoma cruzi phosphomannomutase and mannose-1-phosphate guanylyltransferase assay. In kind it is functional. To be noted: 10 µM.
Test [6] deals with T2, Arginase-2, mitochondrial (Homo sapiens) (UniProt P78540).
T2 sequence (whole entry): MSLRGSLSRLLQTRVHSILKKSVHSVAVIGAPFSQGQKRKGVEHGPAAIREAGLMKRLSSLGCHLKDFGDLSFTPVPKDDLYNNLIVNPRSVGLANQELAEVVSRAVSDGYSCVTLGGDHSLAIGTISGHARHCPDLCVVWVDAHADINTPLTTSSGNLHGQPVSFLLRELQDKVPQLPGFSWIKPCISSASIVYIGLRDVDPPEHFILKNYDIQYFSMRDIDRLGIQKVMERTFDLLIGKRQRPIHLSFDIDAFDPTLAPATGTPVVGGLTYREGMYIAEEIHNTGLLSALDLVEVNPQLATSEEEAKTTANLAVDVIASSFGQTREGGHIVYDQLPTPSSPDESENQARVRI
In words: in vitro enzyme assay to detect the production of urea directly proportional to the activity of Arginase II. Also: in the data most compounds retested in dose-response had high values. In kind it is functional. To be noted: 33.3 µM.

In test [7] the target is T3, Proteasome subunit beta (Trypanosoma cruzi) (UniProt O96673).
T3 sequence (whole entry): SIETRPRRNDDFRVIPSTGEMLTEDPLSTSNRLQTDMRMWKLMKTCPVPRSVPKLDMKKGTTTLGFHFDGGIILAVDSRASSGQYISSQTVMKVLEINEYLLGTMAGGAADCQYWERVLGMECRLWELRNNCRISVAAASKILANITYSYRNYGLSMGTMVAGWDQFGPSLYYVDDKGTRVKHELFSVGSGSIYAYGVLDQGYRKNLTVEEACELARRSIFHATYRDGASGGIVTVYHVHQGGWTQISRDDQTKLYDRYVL
As to the kind of experiment: Trypanosoma cruzi proteasome chymotrypsin-like activity (TcProtChymo) assay. Also: in the data most compounds retested in dose-response had high values. Format: functional. To be noted: 9.37 µM.

The species named for test [8] is Homo sapiens. In words: To identify inhibition of the IFN signalling (Jak-Stat) pathway via expression of an eGFP reporter gene under the control of an IFN-stimulated response element (ISRE) containing MxA promoter. Format: functional. To be noted: 30 µM.
For test [9], the target named is T4, Tyrosyl-tRNA synthetase, putative (Trypanosoma cruzi (strain CL Brener)) (UniProt Q4DSP6).
T4 sequence (whole entry): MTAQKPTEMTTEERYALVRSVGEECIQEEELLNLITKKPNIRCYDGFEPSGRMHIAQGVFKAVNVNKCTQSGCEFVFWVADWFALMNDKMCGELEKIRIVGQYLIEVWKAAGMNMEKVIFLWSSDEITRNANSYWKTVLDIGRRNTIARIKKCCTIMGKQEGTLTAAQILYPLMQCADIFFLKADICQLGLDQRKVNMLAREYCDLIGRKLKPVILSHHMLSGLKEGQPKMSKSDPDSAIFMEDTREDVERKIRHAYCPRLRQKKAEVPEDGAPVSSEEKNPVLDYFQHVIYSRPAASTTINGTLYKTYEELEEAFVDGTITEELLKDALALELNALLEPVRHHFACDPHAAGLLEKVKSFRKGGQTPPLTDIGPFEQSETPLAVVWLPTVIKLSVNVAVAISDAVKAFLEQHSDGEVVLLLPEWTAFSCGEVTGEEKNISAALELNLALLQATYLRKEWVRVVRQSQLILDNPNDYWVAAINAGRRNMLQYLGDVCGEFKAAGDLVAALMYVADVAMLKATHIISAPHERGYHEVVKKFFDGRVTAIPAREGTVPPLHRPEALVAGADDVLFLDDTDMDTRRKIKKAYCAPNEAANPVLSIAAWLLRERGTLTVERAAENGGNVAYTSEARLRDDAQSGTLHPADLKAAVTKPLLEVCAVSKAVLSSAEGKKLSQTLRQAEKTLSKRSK
In words: Trypanosoma cruzi tyrosyl tRNA synthetase (TcYRS) _High Tyrosine SOP. Also: in the data most compounds retested in dose-response had high values. Format: functional. Conditions: 30 µM.

The target of test [10] is T4, Tyrosyl-tRNA synthetase, putative (Trypanosoma cruzi (strain CL Brener)). As to the kind of experiment: Trypanosoma cruzi tyrosyl tRNA synthetase (TcYRS) SOP. In kind it is functional. Conditions: 30 µM.
In test [11] the target is Chromo domain-containing protein 1 (Saccharomyces cerevisiae (strain ATCC 204508 / S288c) (Baker's yeast)) (UniProt P32657). In words: ScCHD-1 Enzyme Inhibition Assay. Also: in the data most compounds retested in dose-response had high values. Format: functional. Conditions: 30 µM.

The structures appear in SMILES notation. For some assays here: Potency and affinity values are given separately.

Chain of Sialic acid-binding Ig-like lectin 9 (Homo sapiens) (Q9Y336 whole entry): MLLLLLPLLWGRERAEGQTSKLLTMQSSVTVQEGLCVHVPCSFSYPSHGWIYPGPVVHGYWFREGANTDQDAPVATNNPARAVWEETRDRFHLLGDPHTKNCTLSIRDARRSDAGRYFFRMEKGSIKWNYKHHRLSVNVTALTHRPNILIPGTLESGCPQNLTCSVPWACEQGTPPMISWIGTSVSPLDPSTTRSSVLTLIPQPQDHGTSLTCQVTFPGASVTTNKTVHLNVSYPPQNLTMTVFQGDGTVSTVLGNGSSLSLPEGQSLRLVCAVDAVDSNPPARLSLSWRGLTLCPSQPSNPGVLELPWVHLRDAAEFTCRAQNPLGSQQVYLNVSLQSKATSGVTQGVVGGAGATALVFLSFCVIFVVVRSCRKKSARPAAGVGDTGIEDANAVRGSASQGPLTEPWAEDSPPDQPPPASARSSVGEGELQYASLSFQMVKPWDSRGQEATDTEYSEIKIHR
Chain of Protein translocase subunit SecA (Escherichia coli (strain K12)) (P10408 whole entry): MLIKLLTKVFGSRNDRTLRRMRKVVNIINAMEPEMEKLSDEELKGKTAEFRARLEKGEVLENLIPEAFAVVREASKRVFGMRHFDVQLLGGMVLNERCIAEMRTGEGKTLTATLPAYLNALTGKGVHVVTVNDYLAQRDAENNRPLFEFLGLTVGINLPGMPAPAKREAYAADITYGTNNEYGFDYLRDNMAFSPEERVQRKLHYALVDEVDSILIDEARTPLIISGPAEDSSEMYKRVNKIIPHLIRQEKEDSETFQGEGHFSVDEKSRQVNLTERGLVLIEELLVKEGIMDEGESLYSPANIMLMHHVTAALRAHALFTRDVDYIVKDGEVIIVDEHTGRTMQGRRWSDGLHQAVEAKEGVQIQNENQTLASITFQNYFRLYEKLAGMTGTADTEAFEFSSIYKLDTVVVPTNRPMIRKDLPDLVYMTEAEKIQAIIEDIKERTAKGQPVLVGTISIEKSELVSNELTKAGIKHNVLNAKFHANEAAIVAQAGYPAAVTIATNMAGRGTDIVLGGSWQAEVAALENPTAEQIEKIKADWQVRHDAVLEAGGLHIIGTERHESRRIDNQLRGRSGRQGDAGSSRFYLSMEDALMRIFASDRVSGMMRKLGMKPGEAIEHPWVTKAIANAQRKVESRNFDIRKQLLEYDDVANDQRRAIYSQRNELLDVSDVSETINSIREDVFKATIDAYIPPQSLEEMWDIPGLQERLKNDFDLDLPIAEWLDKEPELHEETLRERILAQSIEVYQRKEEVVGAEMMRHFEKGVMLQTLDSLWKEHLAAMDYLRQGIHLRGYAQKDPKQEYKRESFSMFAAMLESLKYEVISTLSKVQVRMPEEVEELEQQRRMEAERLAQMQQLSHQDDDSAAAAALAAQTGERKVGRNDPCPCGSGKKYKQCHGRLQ
Chain of Chromo domain-containing protein 1 (Saccharomyces cerevisiae (strain ATCC 204508 / S288c) (Baker's yeast)) (P32657 whole entry, the tested form may be a part): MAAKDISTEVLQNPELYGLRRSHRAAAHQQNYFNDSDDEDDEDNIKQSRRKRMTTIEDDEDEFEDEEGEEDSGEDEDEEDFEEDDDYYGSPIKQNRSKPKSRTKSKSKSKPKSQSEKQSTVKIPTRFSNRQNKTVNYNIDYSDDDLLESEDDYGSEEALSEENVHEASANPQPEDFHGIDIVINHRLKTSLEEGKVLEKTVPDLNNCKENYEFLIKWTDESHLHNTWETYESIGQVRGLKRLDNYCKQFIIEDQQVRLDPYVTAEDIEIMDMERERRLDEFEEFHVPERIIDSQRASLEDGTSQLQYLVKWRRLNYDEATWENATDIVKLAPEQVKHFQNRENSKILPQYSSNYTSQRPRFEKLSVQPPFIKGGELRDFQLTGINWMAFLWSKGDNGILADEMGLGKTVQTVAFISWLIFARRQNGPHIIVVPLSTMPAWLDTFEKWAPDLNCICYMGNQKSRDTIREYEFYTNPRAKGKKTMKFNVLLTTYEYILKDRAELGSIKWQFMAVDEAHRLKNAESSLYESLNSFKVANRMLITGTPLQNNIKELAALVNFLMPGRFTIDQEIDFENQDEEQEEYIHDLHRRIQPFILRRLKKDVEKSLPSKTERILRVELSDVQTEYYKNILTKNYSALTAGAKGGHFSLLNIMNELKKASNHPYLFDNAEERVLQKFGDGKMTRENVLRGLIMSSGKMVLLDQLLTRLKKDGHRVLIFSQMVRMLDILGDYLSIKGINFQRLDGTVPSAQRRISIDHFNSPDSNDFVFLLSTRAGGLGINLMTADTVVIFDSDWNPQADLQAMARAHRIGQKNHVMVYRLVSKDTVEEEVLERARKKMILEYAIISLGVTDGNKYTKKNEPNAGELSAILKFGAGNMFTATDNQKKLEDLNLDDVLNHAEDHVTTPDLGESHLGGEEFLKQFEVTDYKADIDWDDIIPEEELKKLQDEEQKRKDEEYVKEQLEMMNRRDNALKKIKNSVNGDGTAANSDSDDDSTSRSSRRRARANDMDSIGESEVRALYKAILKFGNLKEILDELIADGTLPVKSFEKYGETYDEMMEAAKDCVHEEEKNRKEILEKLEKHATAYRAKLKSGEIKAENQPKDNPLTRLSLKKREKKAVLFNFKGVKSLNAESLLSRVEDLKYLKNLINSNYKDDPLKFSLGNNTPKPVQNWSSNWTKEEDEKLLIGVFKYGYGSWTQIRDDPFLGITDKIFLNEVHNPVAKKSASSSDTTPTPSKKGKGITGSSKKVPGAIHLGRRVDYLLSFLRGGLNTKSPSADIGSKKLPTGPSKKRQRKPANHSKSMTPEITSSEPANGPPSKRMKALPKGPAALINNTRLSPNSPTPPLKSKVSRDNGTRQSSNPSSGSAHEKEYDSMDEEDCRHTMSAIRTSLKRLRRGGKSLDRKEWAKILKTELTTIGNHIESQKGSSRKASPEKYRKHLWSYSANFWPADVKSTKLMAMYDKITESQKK

For `CCc1c(C)nc2n(c1=O)CC(C(=O)Nc1nc3c(s1)CCCC3)CS2` (stereo not given), the Percent Effect was -2.52% in test [1]; 13% in test [2]; 6.33% in test [3]; 7.47% in test [4]; 2.86% in test [5]; -4.52% in test [6]. Further, the Percent Effect in test [7] was 7.66%; in [8], 18.6%; in test [9] it was 6.35%; in [10], 14.1%; in test [11], -8.32%.

Regarding `CCN(CC)S(=O)(=O)N1CCCC(c2ccc(C(=O)O)cc2)C1` (stereo not given), the Percent Effect was -1.63% in test [1]; -2.7% in [2]; 0.184% in test [3]; 8.84% in test [4]; -4.44% in [5]; -4.76% in [6]. Further, the Percent Effect in test [7] was 0.69%; in [8], -0.683%; in test [9] it was 2.65%; in test [10] it was 0%; in test [11], -0.737%.

With `Cc1ccc(CNC(=O)CN2CCN(CC(O)c3ccco3)CC2)cc1` (stereo not given), the Percent Effect was -2.27% in test [1]; 20.8% in test [2]; -4.52% in test [3]; -0.747% in test [4]; 0.0986% in test [5]; -1.94% in test [6]. Also, the Percent Effect in test [7] was 9.4%; in test [8] it was 7.63%; in [9] it was 4.23%; in test [10], 24.4%; in [11] it was -10.3%.

For `CC(C)(C)n1ncc2c1CCCC2NCc1cccc2c1OCO2` (stereo not given), the Percent Effect in test [1] was -2.65%; in test [2] it was -1.27%; in test [3], 2.85%; in [4], 2.62%; in test [5], -4.41%; in test [6], 6.24%. Also, the Percent Effect in test [7] was 10.1%; in test [8] it was 12.2%; in [9], 1.04%; in [10], -5.06%; in [11], -10.4%.

Consider `O=C(CCN1CCCC1C1CCCCC1)N1CCc2sccc2C1` (stereo not given), for which the Percent Effect is -3.42% in [1]; -48.6% in test [2]; 11.2% in test [3]; -0.447% in [4]; 5.75% in [5]; -5.21% in test [6]. Moreover, the Percent Effect is -0.18% in test [7]; -25.7% in test [8]; 14.3% in [9]; 11.1% in [10]; 10.3% in [11].

Regarding `Cc1cc(C)n(CC2CCCCN2Cc2cscn2)n1` (stereo not given), the Percent Effect was -3.65% in test [1]; 13% in test [2]; -3.15% in test [3]; 14.9% in test [4]; -1.27% in [5]; 4.42% in test [6]. In addition, the Percent Effect in test [7] was 7.52%; in test [8], 12.4%; in [9], 7.62%; in test [10] it was 11.8%; in test [11] it was -10.8%.

For `Cc1ccc(NC(=O)NC(C)c2nc[nH]n2)s1` (stereo not given), the Percent Effect is -7.16% in test [1]; 5.41% in test [2]; 1.69% in test [3]; 19.6% in test [4]; -0.293% in test [5]; 2.23% in test [6]. For the same molecule, the Percent Effect is 9.7% in test [7]; -8.4% in [8]; 6.45% in test [9]; 13.6% in test [10]; -2.14% in test [11].

`CC(NC(=O)Cn1cccn1)c1ccc2c(c1)OCCCO2` (stereo not given): the Percent Effect is -2.38% in [1]; 28.6% in test [2]; 20.8% in [3]; 1.54% in test [4]; 6.55% in test [5]; 3.92% in test [6]. For the same molecule, the Percent Effect in [7] was 10.1%; in test [8] it was 32.9%; in test [9], 8.74%; in test [10], 14.6%; in test [11] it was -16.5%.

Regarding `O=c1oc(-c2cccs2)nn1CC(O)c1ccc(F)cc1` (stereo not given), the Percent Effect in test [1] is -3.82%; in test [2], 0%; in test [3], -2.3%; in test [4], 3.88%; in test [5], 3.41%; in test [6], -1.04%. Also, the Percent Effect is 13.9% in [7]; 18.7% in test [8]; 6.01% in [9]; 18.5% in test [10]; -5.35% in [11].

Regarding `CC(C)Cc1noc(CN2CCN(c3nccs3)CC2)n1`, the Percent Effect in test [1] was -8.59%; in [2], 10.4%; in test [3], 5.21%; in test [4] it was 0.0825%; in test [5] it was -5.99%; in test [6], -2.13%. For the same molecule, the Percent Effect in test [7] was 6.25%; in [8], 33.3%; in [9], 0.971%; in [10] it was 7.32%; in [11], -3.68%.
